The whole screen tested about 96,000 compounds, of which about 19,000 (20%) were called active.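 The calls were made as follows: active = blocking of liver enzyme CYP2C9 beyond about 50% at 5 µM (limit read from the data); inactive = the rest.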 The list is a sample of the results.
Biological target: Cytochrome P450 2C9 (Homo sapiens) (UniProt P11712)
Assay: blockers of cytochrome P450 2C9 activity – biochemical, luminescence, ADME assay, primary screen (AID 777)
Details: CYP2C9 Supersomes, luciferin-H conversion, at 5 µM, active compounds read high

Chain of Cytochrome P450 2C9 (Homo sapiens) (P11712 whole entry, looked up): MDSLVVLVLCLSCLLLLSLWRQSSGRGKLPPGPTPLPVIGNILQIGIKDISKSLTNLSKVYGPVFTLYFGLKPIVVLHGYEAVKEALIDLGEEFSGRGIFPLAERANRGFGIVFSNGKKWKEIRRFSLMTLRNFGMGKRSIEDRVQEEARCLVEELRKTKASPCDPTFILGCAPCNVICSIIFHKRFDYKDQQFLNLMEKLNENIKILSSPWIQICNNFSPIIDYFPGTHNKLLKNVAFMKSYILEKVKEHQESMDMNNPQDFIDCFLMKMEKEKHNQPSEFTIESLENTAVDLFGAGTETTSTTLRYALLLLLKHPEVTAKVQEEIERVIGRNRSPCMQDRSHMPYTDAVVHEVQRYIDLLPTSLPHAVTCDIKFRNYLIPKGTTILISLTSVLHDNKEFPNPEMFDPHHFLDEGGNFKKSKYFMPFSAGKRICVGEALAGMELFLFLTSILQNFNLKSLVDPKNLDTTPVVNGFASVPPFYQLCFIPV

| Compound | inhibition |
| --- | --- |
| COC(=O)Cc1cc(=O)n(-c2nc3ccccc3s2)[nH]1 | 18.5% (inactive) |
| Cc1ccc(S(=O)(=O)N2CCOCC2)cc1C(=O)NCc1ccc(F)cc1 | 31.6% (inactive) |
| Cc1nn(-c2ccccc2)c2c1C(=O)NC(=O)C(C)(C)C2 | 14.9% (inactive) |
| Cc1ccc(S(=O)(=O)C(C#N)c2nc3ccccc3nc2N2CCCC2)cc1C (stereo unspecified) | 93.4% (active) |
| COc1ccc(C(=O)c2oc3ccc(Br)cc3c2NC(C)=O)cc1 | 1.7% (inactive) |
| C=CCn1c(N)c(S(=O)(=O)c2cccs2)c2nc3ccccc3nc21 | 86.3% (active) |
| COc1ccccc1CNS(=O)(=O)c1ccc(C)cc1 | -159% (inactive) |
| O=C(CSc1nnc(-c2ccccn2)n1-c1ccccc1)Nc1ccc2c(c1)OCO2 | 2.8% (inactive) |
| CCCC(NC(=O)c1ccccc1)c1nc2ccccc2n1Cc1ccc(C(=O)OC)o1 (stereo unspecified) | 14.1% (inactive) |
| Cc1ccc(OCC(=O)N/N=C/c2ccncc2)cc1 | 86.7% (active) |
| CCOC(=O)c1c(C)n(C)c2ccc(OC)c(NC(=O)CN3CCC4(CC3)OCCO4)c12 | 18.3% (inactive) |
| Cn1cc([N+](=O)[O-])c(C(=O)Nc2ccc3c(c2)OCCO3)n1 | 8.7% (inactive) |
| c1ccc2c(c1)OCC(CNc1ncnc3nc[nH]c13)O2 (stereo unspecified) | 10.3% (inactive) |
| Cn1cnc2c1c(=O)n(Cc1c(Cl)cccc1Cl)c(=O)n2C | 32.6% (inactive) |
| CN(C)CC(O)COc1ccc(C(C)(C)c2ccc(OCC(O)CN(C)C)cc2)cc1 (stereo unspecified) | -6.4% (inactive) |
| CC(C)Cc1oc(C(=O)O)cc1CN | -3.5% (inactive) |
| Fc1ccc(OCc2nn3c(Cn4nnc5ccccc54)nnc3s2)cc1 | 23.6% (inactive) |
| O=C(Cc1cccs1)N1CCCC(c2nc(-c3ccc(S(=O)(=O)N4CCCC4)cc3)no2)C1 (stereo unspecified) | 47.8% (inactive) |
| N#Cc1ccc(OCCN2C(=O)NC3(CCSC3)C2=O)cc1 (stereo unspecified) | -24.2% (inactive) |
| C/C(=C\C(=O)c1ccc(Br)cc1)N1CCCCC1 | 2.1% (inactive) |
| Cc1sc(NC(=O)C2C3CCC(O3)C2C(=O)O)c(C(=O)OC(C)C)c1-c1ccc(Cl)cc1 (stereo unspecified) | 9.3% (inactive) |
| CC(C)OC(=O)CN1C(=O)c2ccccc2C1=O | 4.9% (inactive) |
| Cc1c(C(=O)CN2CCOCC2)[nH]c2ccccc12 | -15.8% (inactive) |
| COc1ccc2c(c1)CCc1c(C(=O)N3CCc4ccccc4C3)noc1-2 | 73.7% (active) |
| Cn1c(CNC(=O)C(C)(C)C)nc2ccccc21 | -13.1% (inactive) |
| CCC(C)(C(=O)NC1CCCC1)N(C(=O)CNC(C)=O)c1ccc(C)cc1 (stereo unspecified) | 2.8% (inactive) |

| Compound | inhibition |
| --- | --- |
| COc1cc(CC(=O)NCc2cccs2)cc(OC)c1OC | -31% (inactive) |
| CCC(C)NC(=O)C1CCCN(C(=O)NC2CCCCC2)C1 (stereo unspecified) | 19.9% (inactive) |
| CCCC(=O)Nc1c(O)c2ccccc2[nH]c1=O | 5.2% (inactive) |
| CC(=O)c1c(C)[nH]c(C(=O)NCCCN2CCCC2)c1C | -3.6% (inactive) |
| CCOc1cccc(C(=O)Nc2cccnc2)c1 | 4.7% (inactive) |
| FC(F)(F)c1cc(C(F)(F)F)c2ccc(N3CCN(c4ccccc4)CC3)nc2n1 | -7.6% (inactive) |
| CCOC(=O)N1CCN(C(=O)c2n[nH]c(=O)c3ccccc23)CC1 | -4.2% (inactive) |
| COc1ccc(NC(=O)NC2CC3CCCC(C2)N3Cc2ccccc2)cc1 (stereo unspecified) | -6.4% (inactive) |
| CCC(C)(C)NC(=O)C(c1cccn1C)N(Cc1ccc(C)cc1)C(=O)Cn1nnc2ccccc21 (stereo unspecified) | 28.4% (inactive) |
| CCC(=O)c1cc2c(cc1NC(=O)c1cccs1)OCCO2 | -7% (inactive) |
| COc1ccccc1N1CCN(C(=O)c2cc(-c3ccc(Br)cc3)on2)CC1 | -12% (inactive) |
| CCOCCN(C=O)c1cccc(OC)c1 | -20.4% (inactive) |
| CCOc1ccc2c(c1)cc(CN(C(=O)CC)C1CCCCC1)c1nnnn12 | 35.6% (inactive) |
| CCCCNC(=O)OC(C)CNC(=O)OC (stereo unspecified) | -7.6% (inactive) |
| CC(=O)Oc1ccc2c(C)c(CC(C)O)c(=O)oc2c1 (stereo unspecified) | -16% (inactive) |
| CSc1ccc(S(=O)(=O)NCc2ccc(Cl)cc2)cc1 | -49.2% (inactive) |
| Cc1cccc(OCc2nnc(SCC(=O)N3CCN(C(=O)c4ccco4)CC3)n2C)c1C | 5.9% (inactive) |
| CO/N=C(/CS(=O)(=O)c1ccc(Br)cc1)c1ccc(OC)cc1 | 91.6% (active) |
| CCNc1nc(NCC)nc(N(C)n2cnnc2)n1 | 15.7% (inactive) |
| Cc1ccc(/C=N/NC(=O)Cn2nc(C)c(Br)c2C)o1 | 23.7% (inactive) |
| CCNC(=S)NNC(=O)Cc1ccccc1 | 1.3% (inactive) |
| COCCNC(=O)c1onc(CSc2cccc(C)c2)c1C(=O)O | 30.2% (inactive) |
| CC(C(=O)Nc1ccc(F)c(F)c1F)N1CCCCCC1 (stereo unspecified) | 13.7% (inactive) |
| O=S(=O)(NCCOc1cccc2cccnc12)c1ccc(F)cc1 | -234% (inactive) |
| Cc1ccc(-c2nc(CS(=O)CC(=O)N3CCN(c4ncccn4)CC3)c(C)o2)cc1 (stereo unspecified) | 79% (active) |
| Cc1cc(C)cc(NC(=O)c2cccc(NC(=O)C3C4CC5OC(=O)C3C5C4)c2)c1 (stereo unspecified) | -1.1% (inactive) |

| Compound | inhibition |
| --- | --- |
| CN(CCC#N)c1ncnc2scc(-c3ccccc3)c12 | 19.4% (inactive) |
| Cc1cc(NC(=O)c2cnn3cccnc23)n(-c2ccccc2)n1 | 32% (inactive) |
| O=C(c1ccc(Cl)c(Cl)c1)N1CCCC1 | 7% (inactive) |
| CCc1nc2oc3ccccc3c(=O)c2c(=O)n1Cc1ccc(OC)cc1 | 6.4% (inactive) |
| CC(C)c1ccc(N2CC(C(=O)Nc3nccs3)CC2=O)cc1 (stereo unspecified) | 78.1% (active) |
| CC1(C)Oc2ccc(C(=O)N3CCOCC3)cc2N(CC(=O)Nc2ccccc2)C1=O | 45.6% (inactive) |
| Cc1nc(Nc2ccc3c(c2)OCCO3)c2nnn(Cc3ccccc3Cl)c2n1 | 93.2% (active) |
| CCOc1ccc(NC(=O)Nc2ccc(N(C)C(C)=O)cc2)cc1 | -6.3% (inactive) |
| Cc1noc(NS(=O)(=O)c2ccc(N/C=C/C(=O)c3ccccc3)cc2)c1C | 93.9% (active) |
| CCCCC(=O)Nc1ccc2c(c1)C(=O)NC2=O | 14% (inactive) |
| CCn1c2ccccc2c2cc(NC(=O)C/C(C)=N/NC(=O)c3ccccc3N)ccc21 | -17.8% (inactive) |
| Cc1ccc(N2CCN(c3ccc(C)cc3)C2c2ccccn2)cc1 | 1.3% (inactive) |
| O=C(O)c1ccccc1NC(=S)NC(NC(=O)c1ccccc1[N+](=O)[O-])C(Cl)(Cl)Cl (stereo unspecified) | 72.3% (active) |
| CCOc1ccc(N=Cc2c(O)n(-c3cccc(C)n3)c(=O)c3ccccc23)cc1 | 18% (inactive) |
| Cc1noc(C)c1CSc1nnc2ccc3ccccc3n12 | 4.4% (inactive) |
| CCOc1ncccc1C(=O)OCc1cn2cc(Cl)ccc2n1 | 45% (inactive) |
| COc1ccc(NC(=O)COC(=O)Cn2c(C)nc3ccccc32)cc1OC | -9.8% (inactive) |
| COc1ccc(N2C(=O)CCC(C(=O)Nc3ccccn3)C2c2ccc(OC)c(OC)c2)cc1 (stereo unspecified) | 2.6% (inactive) |
| Cc1cc(Br)ccc1NC(=O)C1CCCO1 (stereo unspecified) | -2.8% (inactive) |
| O=C(Cc1c(F)cccc1Cl)N1CCN(C(=O)c2ccco2)CC1 | 11.7% (inactive) |
| CC(C)(C)C(=O)c1cnc(Nc2ccccc2)s1 | 33.1% (inactive) |
| COc1ccc(C(CC(=O)O)NC(=O)Cc2ccccc2)cc1 (stereo unspecified) | -10.6% (inactive) |
| Cc1ccc(-c2cnc(NC(=O)CCC(=O)N(C)Cc3ccccc3)n2C)cc1 | 3.3% (inactive) |
| Cc1cc(C(=O)O)c(S(C)(=O)=O)s1 | -5.1% (inactive) |
| CC(C)CCNC(=O)C(C)N(C(=O)Cn1nnc(-c2ccc(F)cc2)n1)C1CCCC1 (stereo unspecified) | 77.2% (active) |
| Cc1ccnc(N2CCN(C(=O)CSc3nc4ccccc4nc3N3CCCCC3)CC2)c1 | 98.5% (active) |

| Compound | inhibition |
| --- | --- |
| Cn1c(=O)n(C)c2cc(S(=O)(=O)N3CCCc4ccccc43)ccc21 | 66.5% (active) |
| COc1ccc(NS(=O)(=O)c2ccc(NC(=S)NC(=O)CC(C)C)cc2)cc1 | 54.8% (active) |
| COC(=O)C(CC(=O)Nc1cc(C)ccc1C)Nc1ccccc1OC (stereo unspecified) | 7.7% (inactive) |
| Cc1ccc(C2(c3ccc(C)cc3)NC(=O)N(Cc3c(C)noc3C)C2=O)cc1 | 60.8% (active) |
| O=C(C1CCN(S(=O)(=O)Cc2ccccc2)CC1)N1CCCc2ccccc21 | 51.8% (active) |
| COc1ccc2ccccc2c1CNCc1ccccn1 | -4.5% (inactive) |
| COc1ccc(S(=O)(=O)N2CCC(C(=O)N3CCOCC3)CC2)cc1OC | 43.3% (inactive) |
| N#Cc1cc([N+](=O)[O-])ccc1Oc1cccc(/C=N/NC(=O)c2ccc(Cl)cc2)c1 | 59.3% (active) |
| CCN(CC)S(=O)(=O)c1ccc(NC(=O)CN(c2cccc(F)c2)S(C)(=O)=O)cc1 | 97.6% (active) |
| COc1ccc(-c2[nH]nc(-c3ccccc3)c2-c2nc3ccccc3[nH]2)cc1 | 10% (inactive) |
| COCC(=O)Nc1ccc(Br)cc1 | -12.9% (inactive) |
| COc1ccc(/C=N\NC(=O)c2sc(N)nc2C)cc1OC | 5.4% (inactive) |
| CC(N)C12CC3CC(CC(O)(C3)C1)C2 (stereo unspecified) | -4% (inactive) |
| C=CCC(NCCCO)c1cccc(OC)c1OC (stereo unspecified) | -26.1% (inactive) |
| O=c1c2ccccc2nc(CSc2nnnn2-c2ccccc2)n1-c1ccccc1 | -6.4% (inactive) |
| CCS(=O)(=O)N1CCC(C(=O)N2CCN(c3ccccc3)CC2)CC1 | 9.9% (inactive) |
| NC(CSC12CC3CC(CC(C3)C1)C2)C(=O)O (stereo unspecified) | 9.2% (inactive) |
| O=C(Oc1ccc(-c2nc(-c3ccccn3)no2)cc1)c1ccccc1 | 87.2% (active) |
| CCOC(=O)N1CCC(NC(=O)CN2C(=O)COc3ccc(C(C)(C)C)cc32)CC1 | 10.3% (inactive) |
| CCC(=O)NC(NCC1CCCO1)C(Cl)(Cl)Cl (stereo unspecified) | 15.6% (inactive) |
| Cn1c(CC(=O)Nc2ccccc2)nnc1SCC(=O)c1ccccc1 | 76.5% (active) |
| COc1ccc(C(C(O)C(=O)c2c[nH]c3ccccc23)N2CCN(c3ccccc3)CC2)cc1 (stereo unspecified) | 26.9% (inactive) |
| O=C1c2oc3ccccc3c(=O)c2C(c2cccc(O)c2)N1c1ccccn1 (stereo unspecified) | 4.2% (inactive) |

Source: PubChem BioAssay AID777 (Sanford-Burnham Center for Chemical Genomics, 2007)
